From PubChem BioAssay come the findings set out here.

Assay [1] deals with Plasmodium falciparum Sir2 (PF13_0152, Sir2A). In words: Plasmodium falciparum Sir2A binding compounds – biochemical, small-molecule microarray, 635 nm fluorescence, primary screen (AID 1098).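 Also: score merges spot fluorescence intensity with its signal-to-noise ratio.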 As to conditions: fluorescence 635 nm, higher = more signal.
Assay [2] in a line: probe aDKK1 binding to arrayed compounds – biochemical, biotinylated probe, 635/667 nm fluorescence, primary screen (AID 1099).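 Also: score merges 667nm spot fluorescence with signal to noise across triplicate slides.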 As to conditions: small-molecule microarray, higher = more signal.
The nature of assay [3]: probe aCHRDL2 binding to arrayed compounds – biochemical, biotinylated probe, 635/667 nm fluorescence, primary screen (AID 1100). The conditions noted are these: small-molecule microarray, higher = more signal.
The nature of assay [4]: change in splice reporter luminescence, either direction, cell-based, HEK293, spliceosome inhibition project, primary screen (AID 1101).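 Also: HEK293 cells carrying a splicing-competent luciferase reporter gene; test concentration not given here.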 As to conditions: HEK293 splicing luciferase reporter, 24 h, higher = more signal, called active from +8 up or from −8 down.
Assay [5] deals with Fibroblast growth factor 10 (Homo sapiens) (UniProt O15520). In words: compounds binding fibroblast growth factor 10 – biochemical, small-molecule microarray, 635 nm fluorescence, primary screen (AID 1102). The conditions noted are these: FGF10 binding, fluorescence 635 nm, higher = more signal.
Sequence of Fibroblast growth factor 10 (Homo sapiens) (O15520 whole entry, looked up): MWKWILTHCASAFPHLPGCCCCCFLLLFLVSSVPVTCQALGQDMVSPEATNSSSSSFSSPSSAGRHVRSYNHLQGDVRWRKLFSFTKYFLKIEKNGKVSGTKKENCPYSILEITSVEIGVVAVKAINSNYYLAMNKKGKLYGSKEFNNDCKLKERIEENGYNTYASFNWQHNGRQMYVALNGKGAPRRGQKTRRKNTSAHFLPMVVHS
The subject of assay [6] is glycogen synthase kinase-3 (GSK3A per assay name; protocol says GSK3B). In words: compounds binding glycogen synthase kinase-3 – biochemical, small-molecule microarray, 635 nm fluorescence, GSK3A, primary screen (AID 1103). Also: the record names both GSK3A and GSK3B. As to conditions: fluorescence 635 nm, higher = more signal.
The target of assay [7] is Epidermal growth factor receptor (Homo sapiens) (UniProt P00533). The experiment in a line: compounds binding epidermal growth factor receptor – biochemical, small-molecule microarray, 635 nm fluorescence, primary screen (AID 1104).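 Also: score merges 667 nm emission intensity with spot signal to noise over triplicate slides.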 The conditions noted are these: EGFR binding, higher = more signal.
Sequence of Epidermal growth factor receptor (Homo sapiens) (P00533 whole entry, looked up): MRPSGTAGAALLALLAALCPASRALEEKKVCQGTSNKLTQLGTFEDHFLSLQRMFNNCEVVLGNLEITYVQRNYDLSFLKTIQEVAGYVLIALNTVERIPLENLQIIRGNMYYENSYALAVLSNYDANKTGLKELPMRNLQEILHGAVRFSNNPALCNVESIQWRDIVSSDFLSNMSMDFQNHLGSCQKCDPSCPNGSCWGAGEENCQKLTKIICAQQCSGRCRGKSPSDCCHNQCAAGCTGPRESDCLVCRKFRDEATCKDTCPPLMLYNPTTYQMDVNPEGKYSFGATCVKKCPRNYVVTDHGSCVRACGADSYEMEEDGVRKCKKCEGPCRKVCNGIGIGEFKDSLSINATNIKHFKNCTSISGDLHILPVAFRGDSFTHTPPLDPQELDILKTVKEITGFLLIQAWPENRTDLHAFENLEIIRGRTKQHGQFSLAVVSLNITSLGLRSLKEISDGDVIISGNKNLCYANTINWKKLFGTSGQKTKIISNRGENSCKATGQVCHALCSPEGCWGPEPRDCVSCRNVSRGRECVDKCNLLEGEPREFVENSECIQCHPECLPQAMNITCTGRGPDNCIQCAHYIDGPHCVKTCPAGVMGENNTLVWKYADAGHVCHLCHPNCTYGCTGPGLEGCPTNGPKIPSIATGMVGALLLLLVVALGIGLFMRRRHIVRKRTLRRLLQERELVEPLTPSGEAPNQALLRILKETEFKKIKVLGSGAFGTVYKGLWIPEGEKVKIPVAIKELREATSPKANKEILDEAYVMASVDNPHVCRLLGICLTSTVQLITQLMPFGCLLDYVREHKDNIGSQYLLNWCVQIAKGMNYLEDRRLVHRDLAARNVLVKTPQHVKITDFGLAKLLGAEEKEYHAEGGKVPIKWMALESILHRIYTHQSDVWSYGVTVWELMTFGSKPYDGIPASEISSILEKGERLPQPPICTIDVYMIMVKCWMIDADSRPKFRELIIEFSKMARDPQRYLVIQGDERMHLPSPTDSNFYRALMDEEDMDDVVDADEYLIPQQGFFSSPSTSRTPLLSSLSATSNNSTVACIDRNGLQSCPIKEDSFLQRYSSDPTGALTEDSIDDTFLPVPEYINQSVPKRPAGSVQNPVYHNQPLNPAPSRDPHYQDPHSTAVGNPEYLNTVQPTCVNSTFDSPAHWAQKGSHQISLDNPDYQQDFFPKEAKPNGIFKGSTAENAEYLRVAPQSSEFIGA
Assay [8] addresses Follistatin-related protein 3 (Homo sapiens) (UniProt O95633). In words: compounds binding follistatin-related protein 3 – biochemical, small-molecule microarray, 635 nm fluorescence, primary screen (AID 1105).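 Also: score merges emission near 667 nm and signal to noise per printed spot across three slides.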 As to conditions: FSTL3 binding, higher = more signal.
Assay [9] addresses Dickkopf-related protein 1 (Homo sapiens) (UniProt O94907). In words: small molecules binding DKK1 protein – biochemical, small-molecule microarray, 635 nm fluorescence scan, primary screen (AID 1106).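 Also: score merges emission near 667 nm with signal to noise over three replicate slides.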 The conditions noted are these: higher = more signal.
Assay [10] concerns Inhibin beta A chain (activin A). In words: small molecules binding activin A – biochemical, small-molecule microarray, 635 nm fluorescence scan, primary screen (AID 1107).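 Also: mouse activin A protein probed at 4.33 µg/mL on printed slides; score merges bound-protein fluorescence near 667 nm with spot signal-to-noise.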 The conditions noted are these: INHBA, higher = more signal.
The test system of assay [11] is Human papillomavirus type 1a protein E7 (residues 44-93). In words: small molecules binding HPV E7 44-93 – biochemical, small-molecule microarray, residues 44-93, 635 nm fluorescence, primary screen (AID 1108).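 Also: E7 fragment applied at 1 µg/mL in TBST for 1 h at 4 C; score combines spot fluorescence with its signal to noise ratio.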 As to conditions: fluorescence 635 nm, higher = more signal.
A short description of assay [12]: hepatitis C replication reporter changes, two-sided – Huh7 cells, luciferase reporter, HCV replication inhibitor project, primary screen (AID 1109).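 Also: huh7 hepatoma cells harbouring a luciferase neomycin HCV replicon reporter; luciferase luminescence as measure of HCV replicon replication; test concentration not given here.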 The conditions noted are these: Huh7 HCV replicon luciferase reporter, 48 h; higher = more signal.
Assay [13] has as its target Left-right determination factor 2 (Homo sapiens) (UniProt O00292). The experiment in a line: small molecules binding LEFTY2 protein – biochemical, small-molecule microarray, 635 nm fluorescence scan, primary screen (AID 1110). The conditions noted are these: higher = more signal.
Assay [14] addresses Calmodulin-1 (Homo sapiens) (UniProt P0DP23). The experiment in a line: small molecules binding calmodulin-1 with EGTA – biochemical, small-molecule microarray, Cy5-labelled CALM1, profiling panel (AID 1111).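 Also: labelled calmodulin applied in Tris saline Tween buffer holding calcium plus EGTA and DTT.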 The conditions noted are these: Cy5-CALM1 binding fluorescence, higher = more signal.
For assay [15] the target is unchanged. In words: small molecules binding Ca-loaded calmodulin-1 – biochemical, small-molecule microarray, Cy5-labelled CALM1, plus calcium, artefact control for SMM control-protein annotation, profiling panel (AID 1112).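 Also: score merges spot fluorescence with signal to noise from triplicate slides.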 As to conditions: Cy5-CALM1 binding fluorescence, higher = more signal.
Assay [16] is described as follows: probe aWnt5a binding to arrayed compounds – biochemical, biotinylated probe, 635/667 nm fluorescence, primary screen (AID 1113).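 Also: score merges 667 nm fluorescence intensity with signal-to-noise per printed feature.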 The conditions noted are these: small-molecule microarray, higher = more signal.
A short description of assay [17]: probe aShh binding to arrayed compounds – biochemical, biotinylated probe, 635/667 nm fluorescence, primary screen (AID 1114).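 Also: probe is biotin-labelled aShh protein from a stem cell growth factor screen; measures binding of labelled protein to compounds printed on the slide; score merges feature fluorescence at 667 nm with signal-to-noise.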 The conditions noted are these: small-molecule microarray, higher = more signal.
A short description of assay [18]: probe aNog binding to arrayed compounds – biochemical, biotinylated probe, 635/667 nm fluorescence, primary screen (AID 1115).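 Also: probe is biotinylated aNog protein used at 0.15 µg/mL for 1 h at 4 C; z-score combines 667 nm fluorescence of each spot with its signal to noise.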 The conditions noted are these: small-molecule microarray, higher = more signal.
Assay [19] concerns the target Torsin-1A-interacting protein 1 (Homo sapiens) (UniProt Q5JTV8). In words: compound microarray binding of lysate hLAP1 – cell lysate, small-molecule microarray, COS7 lysate, 635/667 nm fluorescence, primary screen (AID 1116). As to conditions: 635 nm fluorescence, higher = more signal.
Assay [20] deals with Alpha-bungarotoxin (Bungarus multicinctus) (UniProt P60615). The experiment in a line: compounds binding labelled alpha-BTX control protein – biochemical, small-molecule microarray, Alexa647 label, 635/667 nm fluorescence, artefact control for SMM control protein annotation, profiling panel (AID 1117). The conditions noted are these: alpha-BTX-A647 binding fluorescence, higher = more signal.
Sequence of Alpha-bungarotoxin (Bungarus multicinctus) (P60615 whole entry, looked up): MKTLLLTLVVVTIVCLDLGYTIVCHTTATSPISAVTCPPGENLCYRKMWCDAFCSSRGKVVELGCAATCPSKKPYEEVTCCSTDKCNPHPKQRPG

Calls of active or inactive are those of the source.

Sequence of Follistatin-related protein 3 (Homo sapiens) (O95633 whole entry, looked up): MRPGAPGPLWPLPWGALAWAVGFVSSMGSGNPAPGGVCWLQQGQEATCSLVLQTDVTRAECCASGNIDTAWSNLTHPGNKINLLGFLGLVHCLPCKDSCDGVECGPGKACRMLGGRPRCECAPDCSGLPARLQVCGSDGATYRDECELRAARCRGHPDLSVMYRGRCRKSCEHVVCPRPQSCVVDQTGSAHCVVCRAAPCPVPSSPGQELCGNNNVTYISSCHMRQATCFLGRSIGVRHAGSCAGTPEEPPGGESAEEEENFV
Sequence of Torsin-1A-interacting protein 1 (Homo sapiens) (Q5JTV8 whole entry, looked up): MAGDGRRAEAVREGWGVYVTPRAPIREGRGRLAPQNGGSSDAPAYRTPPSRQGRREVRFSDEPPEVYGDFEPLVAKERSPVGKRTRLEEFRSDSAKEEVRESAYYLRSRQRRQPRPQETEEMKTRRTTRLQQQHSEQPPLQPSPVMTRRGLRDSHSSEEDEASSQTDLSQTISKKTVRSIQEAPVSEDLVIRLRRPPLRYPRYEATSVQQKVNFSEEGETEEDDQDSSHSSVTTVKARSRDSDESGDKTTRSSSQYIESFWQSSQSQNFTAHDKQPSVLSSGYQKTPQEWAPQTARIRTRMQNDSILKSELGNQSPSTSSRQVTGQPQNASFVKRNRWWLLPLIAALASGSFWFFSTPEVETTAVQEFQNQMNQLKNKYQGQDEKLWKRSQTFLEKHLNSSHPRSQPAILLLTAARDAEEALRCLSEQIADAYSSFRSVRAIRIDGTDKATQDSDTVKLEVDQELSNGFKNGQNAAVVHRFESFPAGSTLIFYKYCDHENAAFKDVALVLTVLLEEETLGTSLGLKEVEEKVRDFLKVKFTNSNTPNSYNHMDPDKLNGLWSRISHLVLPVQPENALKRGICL
Sequence of Left-right determination factor 2 (Homo sapiens) (O00292 whole entry, looked up): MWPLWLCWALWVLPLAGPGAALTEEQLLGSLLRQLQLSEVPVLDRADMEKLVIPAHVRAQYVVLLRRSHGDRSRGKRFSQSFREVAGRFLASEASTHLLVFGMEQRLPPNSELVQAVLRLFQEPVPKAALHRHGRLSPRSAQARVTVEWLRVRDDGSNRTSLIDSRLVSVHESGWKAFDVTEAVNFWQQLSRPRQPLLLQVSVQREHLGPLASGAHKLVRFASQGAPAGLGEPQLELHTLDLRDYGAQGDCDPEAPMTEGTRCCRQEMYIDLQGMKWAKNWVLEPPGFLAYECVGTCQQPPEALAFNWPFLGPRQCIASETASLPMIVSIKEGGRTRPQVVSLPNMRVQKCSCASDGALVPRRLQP
Sequence of Dickkopf-related protein 1 (Homo sapiens) (O94907 whole entry, looked up): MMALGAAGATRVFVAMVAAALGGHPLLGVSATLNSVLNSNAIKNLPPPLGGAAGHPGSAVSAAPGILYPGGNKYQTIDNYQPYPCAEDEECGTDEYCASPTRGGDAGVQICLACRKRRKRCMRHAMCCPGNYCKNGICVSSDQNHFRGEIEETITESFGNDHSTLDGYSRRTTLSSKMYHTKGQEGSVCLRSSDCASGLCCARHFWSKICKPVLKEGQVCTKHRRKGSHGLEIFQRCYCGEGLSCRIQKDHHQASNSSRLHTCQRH

For `C=CCC(OC(C)=O)[C@@H]1[C@@H](N(Cc2ccc(-c3cccc(C(F)(F)F)c3)o2)C(=O)c2ccc(-c3ccccc3)cc2)c2cc(OCCCO)ccc2N1C(=O)Cc1ccc(OC)cc1` (stereo not given in full), the composite z-score in assay [1] was -0.0081; in assay [2], 0.109; in assay [3] it was 0.796; in assay [5], -0.0385; in assay [6], -0.661; in [7] it was -0.574. For the same compound, the composite z-score in assay [8] is -0.201; in [9], -0.361; in [10] it was 1.44; in [11] it was -0.0271; in assay [13], -0.236; in assay [14], -1.05. Besides, the composite z-score in assay [15] was 0.897; in [16], -0.104; in assay [17] it was -0.0931; in assay [18], -0.0086; in assay [19] it was -0.0085; in assay [20], 0.497. The z-score in assay [4] is -1.07 (inactive); in assay [12], -0.169.
For the compound `COCCOC(=O)N1C(=O)[C@@]2(c3cc(C#CC4(O)CCCCCC4)ccc31)[C@H](C(=O)NC[C@H](O)c1ccccc1)[C@H]1C(=O)O[C@H](c3ccccc3)[C@H](c3ccccc3)N1[C@@H]2c1ccccc1OCCO`, the composite z-score in assay [1] is 1.27; in [2], 0.145; in [3], 0.348; in assay [5], 1.15; in assay [6], 1.31; in assay [7], 0.479. For the same compound, the composite z-score in [8] worked out at 1.33; in [9], 0.95; in [10], 0.158; in assay [11], 0.726; in assay [13] it was 0.678; in assay [14] it was 1.18. Also, the composite z-score in [15] was 0.0465; in assay [16], -0.129; in [17], 0.699; in assay [18], -0.0939; in assay [19] it was 0.945; in assay [20] it was 1.45. The z-score is -0.747 (inactive) in assay [4] and -2.56 in [12].
Consider `COC(=O)c1c(CC[C@@H](CO)NC(=O)Nc2ccc(OC)cc2)oc(C(=O)Cc2ccccc2)c1C(=O)OC`, for which the composite z-score is 1.36 in [1]; 0.0707 in assay [2]; -0.0477 in assay [3]; 0.394 in assay [5]; 0.618 in [6]; 0.0445 in [7]. Further, the composite z-score in [8] was 0.325; in assay [9] it was 0.353; in assay [10] it was 0.306; in assay [11], 0.316; in assay [13] it was 0.239; in assay [14], -0.315. Further, the composite z-score is -0.464 in assay [15]; -0.0445 in [16]; -0.138 in assay [17]; 0.068 in assay [18]; 0.333 in assay [19]; 0.655 in assay [20]. Moreover, the z-score in assay [4] was -0.487 (inactive); in assay [12] it was 0.685.
For the compound `O=C(NC1CC1)[C@@H]1c2ccccc2C(=O)N(Cc2ccccc2C(F)(F)F)[C@H]1c1ccc(CO)cc1`, the composite z-score came to 0.271 in assay [1]; 0.561 in [2]; 0.341 in assay [3]; 0.554 in [5]; 1.27 in [6]; 0.388 in assay [7]. Besides, the composite z-score in assay [8] worked out at 0.471; in assay [9] it was 0.113; in assay [10], 0.708; in assay [11], 1.06; in [13], 0.319; in assay [14], 0.64. Further, the composite z-score in assay [15] was 0.585; in assay [16], -0.0977; in [17], 0.172; in assay [18] it was 0.0272; in assay [19], 0.714; in assay [20], 0.353. The z-score in assay [4] was -0.0246 (inactive); in assay [12], -0.639.
On to `COc1ccc([Si](C)(C)[C@@H]2[C@@H](CCn3cc([C@H](O)c4ccccc4)nn3)O[C@]3(C(=O)N(C)c4c(Br)cc(C)cc43)[C@H]2C)cc1`, for which the composite z-score in [1] is -0.384; in assay [2], 0.041; in [3], 0.703; in assay [5] it was 0.0565; in [6], -0.755; in assay [7], -0.212. Also, the composite z-score in assay [8] is -0.395; in assay [9], -0.248; in assay [10] it was 0.206; in assay [11], -1.29; in [13], 0.287; in [14] it was -0.0327. The composite z-score is 0.0747 in [15]; -0.157 in [16]; -0.0991 in assay [17]; -0.169 in assay [18]; 0.184 in assay [19]; 0.178 in assay [20]. For the same compound, the results for the z-score in assay [4] and in [12] were -3.07 (inactive) and -4.23, respectively.
